High-throughput results as filed in PubChem.
In the library only some 7.4% were active in any assay of this set; here they are far more common.
FLuc modulator: inhibits or activates purified firefly luciferase, miR-21 counter-screen; P08659; purified FLuc, Km substrates, luminescence inhibition; Potency, µM (doses to about 57.5 µM), usual class: inhibitors; actives 6.9% (n = 360,000); AID 588342; also: nearly all actives have a fitted effect of over 55% in size
Target sequence (P08659 whole entry, looked up): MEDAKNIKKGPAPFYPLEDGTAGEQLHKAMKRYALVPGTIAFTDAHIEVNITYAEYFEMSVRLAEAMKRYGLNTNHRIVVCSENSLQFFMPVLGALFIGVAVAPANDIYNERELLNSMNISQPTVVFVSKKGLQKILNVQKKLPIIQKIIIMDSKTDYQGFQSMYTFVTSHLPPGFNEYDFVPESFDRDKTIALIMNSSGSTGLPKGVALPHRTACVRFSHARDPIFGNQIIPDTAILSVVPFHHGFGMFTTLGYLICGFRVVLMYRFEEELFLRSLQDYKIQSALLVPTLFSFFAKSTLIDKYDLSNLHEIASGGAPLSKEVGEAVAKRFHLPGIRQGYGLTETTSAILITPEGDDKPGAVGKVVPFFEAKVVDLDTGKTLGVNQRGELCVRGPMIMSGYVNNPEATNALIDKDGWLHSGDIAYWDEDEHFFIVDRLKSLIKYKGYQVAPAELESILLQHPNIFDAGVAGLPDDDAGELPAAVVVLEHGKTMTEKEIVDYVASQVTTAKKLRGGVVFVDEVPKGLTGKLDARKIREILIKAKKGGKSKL
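Biochemical qHTS of compounds, final roughly 60 µM downward over six points, against 10 nM purified firefly luciferase using Km concentrations of substrates (10 uM D-luciferin, 10 uM ATP) in Tris acetate pH 7.5 buffer; luminescence output.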
SMN2 splice enh: increases expression of the SMN2 splice variant; HEK293 SMN2-luciferase splicing reporter, luminescence, 30-36 h; actives 2.8% (n = 210,000); Potency, µM (highest dose often 46.1 µM), actives largely listed as activators; also: nearly all actives have a fitted effect of over 55% in size
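HEK293 cells carry an SMN2 minigene-luciferase reporter in which exon 7 inclusion puts luciferase in frame. Cells were seeded at 2000 cells/well, attached for 10-12 hours, then exposed to compounds for 30-36 hours at 37C before ONE-Glo luminescence.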
NPC1 promoter act: activators of NPC1 promoter; AID 485313; Huh7 NPC1 promoter luciferase reporter, 24 h; Potency, µM (top dose mostly 9.22 µM), most hits filed as activators; actives 2.4% (n = 320,000); also: nearly all actives have a fitted effect of over 60% in size
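Luminescence from an NPC1 promoter-driven luciferase reporter in stably transfected Huh7 cells was measured after 24 h compound treatment at 37 °C, followed by 10 min ambient incubation with luciferase detection reagent.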
Rab9 promoter act: activators of Rab9 promoter; Potency, µM (titrated, usually from 9.22 µM), usual class: activators; AID 485297; Huh7 Rab9 promoter-luciferase reporter, luminescence, 24 h; actives 2.8% (n = 320,000); also: nearly all actives have a fitted effect of over 60% in size
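Promoter activation is measured as luciferase luminescence in Huh7 cells stably transfected with a Rab9 promoter–luciferase construct, following 24 h compound exposure at 37 °C and 10 min reagent incubation at ambient temperature.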
ELG1 genotoxic: genotoxicity induction in ELG1-luciferase HEK293T cells. HEK293T ELG1-luciferase reporter, luminescence, 16 h. Potency, µM (highest dose often 46 µM), most hits filed as activators. actives 1.3% (n = 330,000); also: nearly all actives have a fitted effect of over 60% in size
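Cells (2,000/well) expressing the ELG1-luciferase fusion are dosed by pin tool and kept 16 hr at 37 °C, 5% CO2. Signal comes from ONE-Glo luciferase reagent after 30 min at room temperature.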
Numbers stand for hits; - = inactive; ? = inconclusive; . = no result shown; [ ] = dose if it differs, or a comment. Calls follow the shape of the dose curve; as a rule, active = well fitted curve in the direction sought with a large enough effect; inconclusive = small, poorly fitted or top-dose-only effect, or another doubt; inactive = no such curve, though single readings can be large; an effect the other way counts as inactive or inconclusive.

SMILES	FLuc modulator	SMN2 splice enh	NPC1 promoter act	Rab9 promoter act	ELG1 genotoxic
Cc1cc(Nc2cc(F)ccc2C)nc(-n2nc(C)cc2C)n1	-	.	.	.	.
COc1ccc(NC(=O)c2cc3ccccc3o2)cc1OC	15µM	.	-	?	?
CCN(C[C@H]1N[C@@](Cc2ccccc2)(C(=O)OC)[C@H]2C(=O)N(C)C(=O)[C@@H]12)C(C)=O	.	.	.	.	-
CCn1c(CCNC(=O)c2cccs2)nnc1SCC(=O)Nc1ccc(Cl)cc1	16.9µM	-	-	-	-
CCCCCCCCC/C(=N\O)c1ccccn1	17µM	-	?	?	?
C[C@H]1CC[C@@H]2N(C1)C[C@H]1[C@@H]3C[C@H]4[C@@H](C/C(=N\O)[C@H]5C[C@@H](O)CC[C@@]54C)[C@@H]3CC[C@H]1[C@]2(C)O	.	-	.	.	.
CC/C(C)=N/Oc1nc(C)cc(C)n1	-	.	-	-	-
Cc1sc(N/N=C/c2cccs2)nc1-c1ccccc1	11µM	-	-	?	?
CCN1C(=O)C(CC(=O)Nc2ccc(OC)cc2)N(Cc2ccco2)C1=S (stereo not given)	-	-	-	-	-
O=C(Oc1ccccc1/C=C\C(=O)c1cc2ccccc2o1)c1ccccc1	16.9µM	?	3.98µM	3.16µM	?
CC(=O)Nc1nc2cc(N)ccc2s1	-	.	-	-	-
Cc1cc(N/N=C/c2ccc3c(c2)OCO3)nc2ccccc12	2.7µM	.	?	2.5µM	-
Cc1ccc(CNC(=O)c2cn(C)c3ccc(S(=O)(=O)N4CCC(C)CC4)cc3c2=O)cc1	-	-	.	.	.
O=C(OCC(=O)N1CCCC1)c1ccccc1OCc1ccccc1	17µM	13µM	-	-	?
COc1ccc(C(=O)NCCSc2ccccc2)cc1OC	?	14µM	?	?	?
Cc1ccc(C)c(SCC(=O)NC2CCS(=O)(=O)C2)c1 (stereo not given)	-	.	-	-	-
CCc1nnc(NC(=O)c2cccc(NC(=O)C(C)C)c2)s1	?	16µM	?	?	-
COc1ccc(NC(=O)C2CCN(S(=O)(=O)c3c(C)noc3/C=C/c3ccco3)CC2)cc1	-	-	.	.	.
Cn1cccc1C(=O)OCC(=O)Nc1sccc1C#N	.	.	.	.	20.6µM
c1ccc(-n2cnnc2SCc2cn3ccsc3n2)cc1	-	-	-	-	-
COc1ccc(NC(=O)CCCc2ccccc2)cc1OC	?	.	3.5µM	4µM	18µM
S=c1nc(NCc2ccc3c(c2)OCO3)c2ccccc2[nH]1	-	.	-	-	-
Cc1ccc(CN(C(=O)c2ccc(OCC(C)C)cc2)c2ccccn2)o1	-	.	.	.	.
Cc1cc(C(=O)Nc2sc3c(c2C#N)CCC(C)C3)no1 (stereo not given)	2.7µM	14µM	1.8µM	2µM	2.1µM
Cc1sc(NC(=O)c2ccco2)nc1-c1ccccc1	2.1µM	4.5µM	3.5µM	1.6µM	?
SMILES	FLuc modulator	SMN2 splice enh	NPC1 promoter act	Rab9 promoter act	ELG1 genotoxic
COc1ccc(O)c(C(=O)CC(=O)c2ccccc2)c1	16.9µM	1.78µM	0.708µM	0.708µM	?
N#C/C(=C\c1cccs1)C(=O)NCc1ccccc1	-	-	-	-	-
CC(C)N1CCC2(CC1)N=C(c1ccc3c(c1)OCO3)CC(c1cc(Cl)ccc1O)N2 (stereo not given)	17µM	-	-	-	-
COc1ccccc1NC(=O)NCCC1=CCCCC1	?	.	-	-	-
COc1ccc(C(=O)N/N=C/c2ccc(OC(=O)c3cccs3)cc2)cc1	-	-	-	-	-
ClCc1csc(-c2ccccc2Cl)n1	-	-	-	-	-
O=C(NCC(c1ccc(F)cc1)N1CCOCC1)c1nn(-c2ccccc2)c(=O)c2ccccc12 (stereo not given)	-	.	-	-	-
COc1cc2c(cc1OC)C1O[C@](CCCCN3C(=O)c4ccccc4C3=O)(C2)OC2=C1C(=O)OC1(CCCCC1)C2	-[11.5 µM]	.	-[1.84 µM]	-[1.84 µM]	.
COc1ccc(-c2cc3ccccc3oc2=O)cc1NC(=O)c1ccc(Br)o1	-	3.2µM	?	?	?
COc1cc(C=O)ccc1OCCOCCOc1cc(C)ccc1Cl	-	.	-	-	-
O=c1oc2ccccc2n1CCCOc1ccccc1Cl	12µM	20µM	.	.	.
COc1cccc2sc3cc(NCCCN4CCOCC4)ccc3c(=O)c12	.	.	.	.	-
O=C1C(Cl)=C(NC2CCc3ccccc32)C(=O)c2ncccc21 (stereo not given)	.	-	.	.	.
O=C(CNC(=O)c1ccc(Br)o1)NNC(=O)COc1ccccc1Cl	-	.	-	-	-
COc1ccccc1CCC(=O)Nc1nc2ccccc2[nH]1	13µM	13µM	?	?	?
Cc1cc(=O)n(Cc2c(F)cccc2Cl)c2c1c(C)nn2-c1cccc(F)c1	-	.	.	.	.
COc1cc2c(cc1OC)C(COc1cc(C)cc(C)c1)N(C(=O)c1ccc(S(=O)(=O)N3CCCC3)cc1)CC2 (stereo not given)	-	.	.	.	.
CCOc1ccc(-c2cn3ccccc3n2)cc1[N+](=O)[O-]	2.7µM	7.9µM	3.5µM	2.2µM	?
COc1ccc2c(c1)CC/C2=N\OC(=O)c1ccccc1C	1.5µM	-	?	?	?
COc1cc(NC(=O)CCS(=O)(=O)c2ccc3c(c2)CC(=O)N3C)cc(OC)c1OC	-	.	.	.	.
O=C(C1CCCN(S(=O)(=O)c2cccs2)C1)N1CCN(c2cccc(Cl)c2)CC1 (stereo not given)	-	-	.	.	.
CCOc1ccc(-c2cc(C(=O)OC)[nH]n2)cc1	9.5µM	.	3.2µM	2.2µM	?
COc1ccc(-c2noc(N(C)CC(=O)Nc3cccc(C(F)(F)F)c3)n2)cc1	8.49µM	-	?	-	-
CCOC(=O)Cc1csc(NC(=O)c2sc3nc4ccc(C)cc4cc3c2N)n1	?	-	-	-	?
O=C(N/N=C/c1ccc2c(c1)OCO2)c1ccc(Br)o1	4.78µM	12.6µM	4.47µM	2.82µM	10.3µM
SMILES	FLuc modulator	SMN2 splice enh	NPC1 promoter act	Rab9 promoter act	ELG1 genotoxic
CCN(CC)c1ccc(NC(=O)c2sc3ccccc3c2Cl)cc1	?	-	.	.	.
CCN(CC)S(=O)(=O)c1cc(NC(=O)C2CC(=O)N(Cc3ccccc3)C2)ccc1Cl (stereo not given)	-	.	-	-	-
Cc1ccc(C)c(NC(=O)c2nc(-c3ccccc3)n(-c3ccccc3)n2)c1	-	-	-	-	-
Cc1cc2ccccc2c(=O)[nH]1	-	-	-	-[1.84 µM]	-
COC(=O)Cc1c(C)nc2nc(-c3ccc(Cl)cc3)[nH]n2c1=O	10.7µM	-	-	-	?
CC(C)(C)c1ccc(C(=O)NCCCNC(=O)c2cccnc2)cc1	17µM	.	-	?	-
COc1ccc(/C=C/c2nnc(NC(=O)CC(C)C)s2)cc1	?	.	-	-	-
CN(C(=O)COC(=O)c1cc2ccccc2oc1=O)C1CCCCC1	.	.	.	.	-
CN=c1scc(-c2ccco2)n1/N=C/c1ccc(O)c(O)c1	0.67µM	7.9µM	-	-	?
CCc1ccc(N(C(=O)CCC(=O)Nc2cc(C)on2)C(C(=O)NC(C)(C)C)c2ccc(OC)cc2)cc1 (stereo not given)	24µM	.	-	-	-
Cc1cc(/C=N\NC(=O)COc2cccc3cccnc23)c(C)n1-c1ccccc1	1.3µM	.	-	-	-
O=c1[nH]c(-c2ccccn2)cc2ccccc12	17µM	16µM	?	?	?
Cc1occc1C(=O)N/N=C/c1ccc(-c2ccccc2)cc1	0.67µM	.	0.32µM	0.4µM	0.16µM
O=C1c2ccccc2S(=O)(=O)N1CC1CC(c2ccccc2)=NO1 (stereo not given)	6µM	-	3.2µM	1.4µM	4.1µM
COc1cccc(C(=O)CSc2nnc(-c3cccs3)o2)c1	-	-	-	-	-
